Compound activity: PubChem BioAssay, several laboratories
Hits are enriched below; roughly 4.6% of the tested compounds scored in any of these assays.
KKLEB tox = reduces viability of KKLEB cystic fibrosis airway cells | KKLEB CF airway cells viability, ATPlite luminescence, overnight; active compounds read low; cells stimulated with P. aeruginosa culture filtrate | activity change (cytotoxicity), % at 5 µM | hit rate 0.36% among 360,000 | AID 602141;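 active = corrected activity change at or below -50% at 5 µM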
Peg3 prom inh-1 = inhibitors of Peg3 promoter; AID 588405; inhibition, % at 20 µM; hit rate 1.7% among 360,000; HeLa PEG-Prom luciferase reporter, luminescence, overnight;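 active = inhibition of at least 50% at 20 µM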
Mdm2-MdmX inh = disrupts the human Mdm2-MdmX interaction. SaOS-2 split-luciferase Mdm2/MdmX complementation, luminescence. hit rate 3% among 330,000. O15151+Q00987. inhibition, % at 8 µM;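 active = inhibition of at least 50% at 8 µM in the primary screen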
CF NFkB block = blocks PAF-induced NF-kB reporter in cystic fibrosis cells. AID 588850. KKLEB NF-kB-GFP reporter, GFP fluorescence overnight. hit rate 0.86% among 360,000. inhibition, % at 5 µM;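 active = at least 50% inhibition at 5 µM, scaled per plate between neutral and stimulator controls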;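 note: PAF is a Pseudomonas aeruginosa culture filtrate used as stimulus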
ABHD5 PLIN5 PPI = blocks binding of human ABHD5 to perilipin-5. Q00G26+Q8WTS1. Split G. princeps luciferase complementation, luminescence, 4 h. inhibition, % at 4 µM. hit rate 0.78% among 360,000. AID 602281;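 active = inhibition above the mean inhibition across every tested compound plus 3 SD, cut at about 22% in these data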
Target sequence (Q00G26 whole entry, looked up): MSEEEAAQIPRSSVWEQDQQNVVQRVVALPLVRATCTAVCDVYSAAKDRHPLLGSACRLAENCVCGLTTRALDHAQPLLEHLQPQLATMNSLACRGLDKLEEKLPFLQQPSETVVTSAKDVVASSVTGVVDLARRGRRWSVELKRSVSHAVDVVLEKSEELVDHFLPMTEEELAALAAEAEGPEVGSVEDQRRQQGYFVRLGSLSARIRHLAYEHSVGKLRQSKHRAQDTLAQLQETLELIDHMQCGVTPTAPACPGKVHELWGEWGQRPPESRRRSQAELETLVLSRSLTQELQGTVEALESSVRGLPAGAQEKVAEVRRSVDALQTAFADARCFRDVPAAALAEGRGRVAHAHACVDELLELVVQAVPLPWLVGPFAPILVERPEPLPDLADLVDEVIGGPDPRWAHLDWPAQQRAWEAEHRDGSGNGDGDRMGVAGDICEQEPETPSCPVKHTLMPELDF
Target sequence (Q8WTS1 whole entry, looked up): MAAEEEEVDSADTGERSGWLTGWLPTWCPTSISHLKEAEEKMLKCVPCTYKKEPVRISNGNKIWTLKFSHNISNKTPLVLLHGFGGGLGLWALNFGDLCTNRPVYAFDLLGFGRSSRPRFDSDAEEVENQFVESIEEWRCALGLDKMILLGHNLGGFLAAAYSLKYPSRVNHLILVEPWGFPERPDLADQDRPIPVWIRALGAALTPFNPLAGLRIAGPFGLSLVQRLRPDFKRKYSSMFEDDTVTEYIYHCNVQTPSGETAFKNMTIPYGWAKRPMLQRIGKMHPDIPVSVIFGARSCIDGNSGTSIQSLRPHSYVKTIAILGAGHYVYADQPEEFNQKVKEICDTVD
HIF-2a block = blocks HIF-2a reporter activity; inhibition, % at 18.8 µM; 786-0 RCC cells HIF-2a reporter, luciferase luminescence, overnight; hit rate 0.72% among 360,000; AID 624352;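 active = inhibition of the luminescence signal of 40% or more relative to plate controls, in a single-dose primary screen at 18.75 µM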
Mdm2 MdmX conf-1 = human Mdm2/MdmX binding inhibition, confirmed; shares compounds with Mdm2-MdmX inh; luminescent assay; inhibition, % at 8 µM; hit rate 55% among 10,000; AID 489028
Full FLuc ctr = full-length luciferase inhibition in Mdm2/MdmX counter-screen | shares compounds with Mdm2-MdmX inh | SaOS-2 full-length luciferase counterscreen, luminescence | inhibition, % at 8 µM | hit rate 77% among 6,200;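 active = mean inhibition at 8 µM reaching about 37%, which flags the compound as non-specific, limit read from the data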;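 note: p53-null SaOS-2 cells with luciferase driven by a doxycycline-inducible promoter; compound on cells about two nights before reading with doxycycline added after day one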
Peg3 prom inh-2 = confirmation of Peg3 promoter inhibitors. shares compounds with Peg3 prom inh-1. HeLa PEG-Prom luciferase reporter, luminescence, overnight. inhibition, % at 20 µM. hit rate 84% among 1,300. AID 602417;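 active = at 20 µM dose, 40% or more inhibition averaged across four replicates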
CF NFkB inh conf = CF NF-kB inhibition confirmation, single concentration; hit rate 64% among 1,300; inhibition, % at 5 µM; KKLEB CF airway cells, PAF-induced NF-kB-GFP fluorescence, overnight; shares compounds with CF NFkB block;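 note: stimulus PAF is a Pseudomonas aeruginosa filtrate and not platelet activating factor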
ABHD5 PLIN5 conf = ABHD5-PLIN5 interaction inhibition, confirmed; inhibition, % at 4 µM; hit rate 67% among 2,200; biochemical ABHD5-PLIN5 interaction, luminescence; shares compounds with ABHD5 PLIN5 PPI; in the data active = inhibition above about 23%
HNF4 split-luc = HNF4 split-luciferase signal hit, counter-screen; shares compounds with ABHD5 PLIN5 PPI; inhibition, % at 4 µM; hit rate 77% among 2,200; AID 651674; HNF4 dimerization, luminescence, biochemical;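 active = mean inhibition across replicate wells exceeding the computed hit threshold, cut at about 13% in these data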;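 note: light from luciferase halves that rejoin when HNF4 fusion proteins dimerize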
Mdm2 MdmX conf-2 = Mdm2/MdmX (human) interaction inhibition, confirmed; hit rate 99% among 740; AID 504601; inhibition, % at 8 µM; SaOS-2 split-luciferase Mdm2/MdmX complementation, luminescence; shares compounds with HIF-2a block;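 active = mean inhibition of the luminescence signal across two replicates at or above 26 percent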
HIF-2a inh conf = confirmation of HIF-2a inhibitors | shares compounds with HIF-2a block | 786-0 RCC cells, HIF-2a luciferase reporter luminescence, overnight | inhibition, % at 18.8 µM | hit rate 56% among 1,800;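 active = mean inhibition across four replicates of at least 40 percent at the single tested concentration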
HIF-1a cs = HIF-1a inhibition counter-screen for HIF-2a hits; MiaPaCa-2 HIF-1a luciferase reporter, desferoxamine, overnight; hit rate 72% among 1,800; AID 651589; inhibition, % at 18.8 µM; shares compounds with HIF-2a block;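 active = mean inhibition of the reporter signal across four replicates at the single tested dose of 50% or more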
Each line names hits and unclear results; the compound was inactive in the other large screens (follow-up assays come after a bar, where shown). Cut-off read from the data, not from the text of the source, unless noted: active = inhibition above about 40%; inactive = the rest.

COc1ccc(OCC(=O)N2CCC(n3nccc3NC(=O)C3CC3)CC2)cc1	none
Cn1c(SC2=CS(=O)(=O)c3ccccc32)nc2ccccc21	Peg3 prom inh-1 99, Mdm2-MdmX inh 70, CF NFkB block 91, HIF-2a block 91 | Mdm2 MdmX conf-1 53 | Full FLuc ctr inactive | CF NFkB inh conf 98 | HIF-2a inh conf inactive | HIF-1a cs 77
COc1ccc(C(=O)Nn2c(SCC(=O)N3CCC(C)CC3)nc3ccccc3c2=O)cc1	Peg3 prom inh-1 68.0, Mdm2-MdmX inh 58.7, HIF-2a block 51.2 | Mdm2 MdmX conf-1 48.0 | Full FLuc ctr 141.8 | HIF-2a inh conf 67.2 | HIF-1a cs 77.6
COc1ccc(NC(=O)C2Cc3c(-c4ccco4)ccnc3O2)cc1OC (stereo not drawn)	none (no result: Mdm2-MdmX inh)
COCCn1c(SCC(=O)Nc2cc(C)on2)nc2c([nH]c3ccccc32)c1=O	none (no result: Mdm2-MdmX inh)
O=C(NNC(=S)Nc1ccc(Cl)c(Cl)c1)c1ccccn1	Mdm2-MdmX inh 78.6 | Mdm2 MdmX conf-1 84.0 | Full FLuc ctr 47.7 | Mdm2 MdmX conf-2 85.0
Cc1ccc(NC(=O)O/N=C/c2c(C)nn(C(C)(C)C)c2C)cc1Cl	Peg3 prom inh-1 104, Mdm2-MdmX inh 80, HIF-2a block 91 | Mdm2 MdmX conf-1 92 | Full FLuc ctr 54 | Peg3 prom inh-2 98 | Mdm2 MdmX conf-2 101 | HIF-2a inh conf 97 | HIF-1a cs 104
CCCOc1ccc(/C=C/c2[nH]c(=O)[nH]c(=O)c2[N+](=O)[O-])cc1OCC	none
COc1cc(OC)cc(C(=O)NC(C(=O)NNC(=O)c2ccc(C)cc2)C(C)C)c1 (stereo not drawn)	none
Cc1ccc2c(c1)Oc1ccc(NC(=O)CCl)cc1C(=O)N2	KKLEB tox -73, Peg3 prom inh-1 100, Mdm2-MdmX inh 92, CF NFkB block 87, HIF-2a block 77 | Mdm2 MdmX conf-1 87 | Full FLuc ctr 54 | Mdm2 MdmX conf-2 103 | HIF-2a inh conf 72 | HIF-1a cs 103
COc1ccc(C(C(=O)NC2CCCCC2)N(C(=O)CCl)c2ccc(Cl)cc2)cc1 (stereo not drawn)	KKLEB tox -99, Peg3 prom inh-1 74, Mdm2-MdmX inh 100, CF NFkB block 97 | Mdm2 MdmX conf-1 99 | Full FLuc ctr 49 | Mdm2 MdmX conf-2 98
COc1ccc(CC(=O)Nc2ccc(-c3nnc(-c4ccccc4)o3)cc2)cc1OC	none
Cc1[nH]n(-c2ccccc2)c(=O)c1N=Nc1c(O)cc(S(=O)(=O)N(C)C)c2ccccc12	Peg3 prom inh-1 62, Mdm2-MdmX inh 82 | Mdm2 MdmX conf-1 80 | Full FLuc ctr 57 | Mdm2 MdmX conf-2 89
Cc1cc(C)c(NC(=O)CCCCCNC2CCCCC2)c(C)c1	none
C[C@H](NC(=O)C1CCN(S(=O)(=O)c2ccccc2)CC1)C(=O)NCc1cccnc1	none (no result: Mdm2-MdmX inh)
COc1ccc(CCN2CC(=O)NC(=O)C2)cc1OC	none (no result: Mdm2-MdmX inh)
Cc1noc2ncnc(Sc3c(Cl)cccc3Cl)c12	Peg3 prom inh-1 96.8, Mdm2-MdmX inh 53.5, HIF-2a block 42.6 | Mdm2 MdmX conf-1 inactive | HIF-2a inh conf inactive | HIF-1a cs 95.0
CN(C)CCCNC(=O)/C(=C\c1ccc(-c2ccc(Br)cc2)o1)NC(=O)c1ccccc1	KKLEB tox -70.5, Peg3 prom inh-1 75.5, Mdm2-MdmX inh 100.3, ABHD5 PLIN5 PPI 24.4, HIF-2a block 41.0 | Mdm2 MdmX conf-1 52.0 | Full FLuc ctr inactive | ABHD5 PLIN5 conf inactive | HNF4 split-luc inactive | HIF-2a inh conf inactive | HIF-1a cs 106.4
COC(=O)c1ccc2c(c1)C(C)(C)C(/C=C/c1ccccc1O)=[N+]2C	Peg3 prom inh-1 105, Mdm2-MdmX inh 71, CF NFkB block 64, ABHD5 PLIN5 PPI 64, HIF-2a block 96 | Mdm2 MdmX conf-1 100 | Full FLuc ctr 52 | CF NFkB inh conf 97 | ABHD5 PLIN5 conf 98 | HNF4 split-luc 95 | Mdm2 MdmX conf-2 103 | HIF-2a inh conf 99 | HIF-1a cs 105
COc1ccc(OC)c(CCNC(=O)CCc2nnc3ccc(N4CCOCC4)nn23)c1	none
O=[N+]([O-])c1cccnc1S(=O)(=O)c1ccccc1	KKLEB tox -68, Peg3 prom inh-1 82, Mdm2-MdmX inh 92, CF NFkB block 82, ABHD5 PLIN5 PPI 22, HIF-2a block 55 | Mdm2 MdmX conf-1 65 | Full FLuc ctr 58 | Mdm2 MdmX conf-2 102 | HIF-2a inh conf inactive | HIF-1a cs inactive
COc1cccc(C2CC(OCCF)=CC(=O)O2)c1 (stereo not drawn)	none (no result: KKLEB tox, Peg3 prom inh-1, Mdm2-MdmX inh, CF NFkB block)
CN(C)/C=C/C(=O)c1ccc2noc(-c3ccc(F)cc3)c2c1	none
Cc1ccc(-c2csc3ncnc(SCC(=O)O)c23)cc1	none
COc1ccc(CNC(=O)COC(=O)CN2C(=O)C3CC=CCC3C2=O)cc1 (stereo not drawn)	none
O=C(NC1CCCCC1)C(c1cccnc1)N(C(=O)CCl)c1cccc(Cl)c1 (stereo not drawn)	KKLEB tox -63, Peg3 prom inh-1 106, Mdm2-MdmX inh 100, CF NFkB block 54, HIF-2a block 62 | Mdm2 MdmX conf-1 100 | Full FLuc ctr 53 | Peg3 prom inh-2 99 | Mdm2 MdmX conf-2 103 | HIF-2a inh conf 98 | HIF-1a cs 106
CNC(=O)c1cc(Oc2ccc(NC(=O)Nc3ccc(Cl)c(C(F)(F)F)c3)cc2)ccn1	Mdm2-MdmX inh 97, CF NFkB block 75 | Mdm2 MdmX conf-1 89 | Full FLuc ctr 52 | Mdm2 MdmX conf-2 99
CCN(CC)CCCNc1nc2cc(OC)c(OC)cc2c2nc(-c3cccnc3)nn12	none
